The results in this text go back to PubChem BioAssay.

The assay is described as follows: differential killing of epithelial or mesenchymal cells, primary screen, imaging, PC-3E GFP, TEM4-18 mCherry, co-culture (AID 1345086).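 As to all read-outs here: cells exposed to compound for 72 h before imaging.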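 As to red/green cell ratio (normalised): normalised mesenchymal count divided by normalised epithelial count so high means epithelial killing.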 The conditions noted are these: imaging cell counts, at 1 µM; for red/green cell ratio (normalised): actives lie on both sides, counts scaled to control wells, 1 = unselective.
Setting [1] is: measured here: epithelial PC-3E GFP cell survival.
[2] abbreviates: measured here: mesenchymal TEM4-18 mCherry cell survival.

Activity calls are given as the source filed them.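 The calls were made as follows: active = compounds killing one labelled cell type while sparing the other, by normalised counts and ratio limits, not self-fluorescent; inactive = the rest.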

For the molecule `Nc1ccc(S(=O)(=O)Nc2nccs2)cc1`, the red/green cell ratio (normalised) is 1.36 (inactive). Moreover, the normalised cell number under setting [1] came out at 0.91. Under setting [2], this molecule showed a normalised cell number of 1.24.

As for `CC1CCc2cc(F)cc3c(=O)c(C(=O)O)cn1c23` (configuration not stated), the red/green cell ratio (normalised) was 1.19 (inactive). For the same molecule, the normalised cell number under setting [1] is 0.89. For the same molecule, the normalised cell number under setting [2] came to 1.05.

For the molecule `Cc1cc(NC(=O)C2=C(O)c3ccccc3S(=O)(=O)N2C)no1`, the red/green cell ratio (normalised) is 0.87 (inactive). Under setting [1], this molecule had a normalised cell number of 0.97. Besides, the normalised cell number under setting [2] worked out at 0.84.

With `O=C1NCC2(CCN(CCc3ccccc3)CC2)O1`, the red/green cell ratio (normalised) was 0.97 (inactive). The molecule further showed a normalised cell number under setting [1] of 1.16. Also, the normalised cell number under setting [2] stood at 1.12.

On to `CC(=O)OCC(COC(C)=O)OC(C)=O`, for which the red/green cell ratio (normalised) was 1.26 (inactive). Under setting [1], this molecule yielded a normalised cell number of 0.97. Further, the normalised cell number under setting [2] turned out to be 1.22.

Take `CC(=O)Oc1ccc(C(c2ccc(OC(C)=O)cc2)c2ccccn2)cc1`: the red/green cell ratio (normalised) is 0.85 (inactive). Further, under setting [1], the normalised cell number is 1.24. Under setting [2], this molecule had a normalised cell number of 1.06.

For `CN(C)CCCN1c2ccccc2Sc2ccccc21`, the red/green cell ratio (normalised) was 1.19 (inactive). Further, the normalised cell number under setting [1] was found to be 1.03. Under setting [2], this molecule came in with a normalised cell number of 1.24.

As for `CCCCCC(C)N` (configuration not stated), the red/green cell ratio (normalised) is 1.26 (inactive). For the same molecule, the normalised cell number under setting [1] amounted to 0.94. Moreover, under setting [2], the normalised cell number worked out at 1.18.

In the case of `CCN1CCCC(OC(=O)C(c2ccccc2)c2ccccc2)C1` (configuration not stated), the red/green cell ratio (normalised) is 1.28 (inactive). Besides, the normalised cell number under setting [1] came out at 0.93. The molecule also showed a normalised cell number under setting [2] of 1.19.

Turning to `OC(CCN1CCCCC1)(c1ccccc1)c1ccccc1`, the red/green cell ratio (normalised) is 0.87 (inactive). Under setting [1], the normalised cell number is 1.06. Further, the normalised cell number under setting [2] stood at 0.92.

Consider `C=C1c2cccc(O)c2C(O)=C2C(=O)[C@]3(O)C(O)=C(C(N)=O)C(=O)[C@@H](N(C)C)[C@@H]3[C@@H](O)[C@H]12`, for which the red/green cell ratio (normalised) is 0.93 (inactive). The normalised cell number under setting [1] turned out to be 0.85. The normalised cell number under setting [2] was determined as 0.79.

Regarding `CN(C)CCC(c1ccccc1)c1ccccn1` (configuration not stated), the red/green cell ratio (normalised) was 1.11 (inactive). The same molecule displayed a normalised cell number under setting [1] of 0.86. This molecule also came in with a normalised cell number under setting [2] of 0.95.

On to `Nc1ccc(S(=O)(=O)NC(=O)c2ccccc2)cc1`, for which the red/green cell ratio (normalised) was 1.62 (inactive). Under setting [1], this molecule showed a normalised cell number of 0.9. Under setting [2], this molecule yielded a normalised cell number of 1.46.

`CCN(CC)CCOC(=O)C(c1ccccc1)C1CCCCC1` (configuration not stated): the red/green cell ratio (normalised) is 0.94 (inactive). The normalised cell number under setting [1] turned out to be 0.95. In addition, under setting [2], the normalised cell number amounted to 0.89.
